Sampled rows, rich in hits. Any-hit rate of the full collection: about 2.9%.
Cardio protect = myocardial damage modulation in H9c2 cells; H9c2 cardiomyocytes, H2O2 injury protection, ATPLite, 2 h; AID 588492; protection from H2O2 cell death, % at 20 µM; 360,000 compounds, 0.63% hits;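 active means compounds giving at least 50% protection of heart cells from peroxide-induced death in the single-dose screen, raw or plate-pattern-corrected value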;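 further: 0% = DMSO wells with peroxide and 100% = DMSO wells without peroxide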
ABHD5-PLIN5 inh = inhibitors of human ABHD5-perilipin-5 interaction; Q00G26+Q8WTS1; Split G. princeps luciferase complementation, luminescence, 4 h; inhibition, % at 4 µM; 360,000 compounds, 0.78% hits; AID 602281;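 active means inhibition above the mean inhibition across every tested compound plus 3 SD, cut at about 22% in these data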;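 further: 0% = DMSO only wells and the 100% control is not disclosed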
Myeloid diff MLP = myeloid differentiation induction. 360,000 compounds, 1% hits. calls only at 10 µM. AID 624256. ER-HoxA9 myeloid progenitors, lysozyme-GFP differentiation, flow cytometry;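 active means normalized GFP-positive differentiation at or above the plate's own cutoff, the solvent-only control mean plus 3 SD; inconclusive means no clear call, values can overlap the other calls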;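 further: cells exposed to compound for four days before flow analysis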
Rtt109 Vps75 = blocks Candida albicans Rtt109/Vps75 acetyltransferase activity; inhibition, % at 34.9 µM; AID 540336; Q5AAJ8; purified Rtt109/Vps75, ThioGlo CoA-SH fluorescence, 4 h; 330,000 compounds, 0.16% hits;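 active means inhibition of at least 50% in every replicate; inconclusive means best replicate reaches 50% inhibition but some replicates fall short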
sPLA2-III inh = Blocks human group III sPLA2 activity. Q9NZ20. inhibition, % at 12.2 µM. QFRET BODIPY PC-A2 liposome hydrolysis, fluorescence. 370,000 compounds, 0.56% hits;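 active means inhibition above mean plus 3 SD of compounds lying within the high and low control bounds, cut at about 19% in these data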;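 further: 0% = median of test compound wells and 100% = no enzyme DMSO wells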
DAGLB inhibitor = diacylglycerol lipase beta (human) inhibition; HEK293T DAGLB membrane lysate, EnzChek fluorogenic substrate; inhibition, % at 5.17 µM; 340,000 compounds, 0.059% hits; in the data active means inhibition above about 34%;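 further: 0% = enzyme with vehicle and 100% = wells lacking enzyme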
ABHD5 PLIN5 conf = ABHD5-PLIN5 interaction inhibition, confirmed; biochemical ABHD5-PLIN5 interaction, luminescence; AID 651612; inhibition, % at 4 µM; 2,200 compounds, 67% hits; shares compounds with ABHD5-PLIN5 inh; in the data active means inhibition above about 23%;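 further: 0% = DMSO vehicle wells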
HNF4 counter = counter-screen for ABHD5-PLIN5 inhibitors: HNF4 split-luciferase; inhibition, % at 4 µM; AID 651674; 2,200 compounds, 77% hits; HNF4 dimerization, luminescence, biochemical; shares compounds with ABHD5-PLIN5 inh;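 active means mean inhibition across replicate wells exceeding the computed hit threshold, cut at about 13% in these data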;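 further: light from luciferase halves that rejoin when HNF4 fusion proteins dimerize; 0% = DMSO only wells and the 100% control is not given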
Target sequence (P41235 whole entry, looked up, the tested form may be a part): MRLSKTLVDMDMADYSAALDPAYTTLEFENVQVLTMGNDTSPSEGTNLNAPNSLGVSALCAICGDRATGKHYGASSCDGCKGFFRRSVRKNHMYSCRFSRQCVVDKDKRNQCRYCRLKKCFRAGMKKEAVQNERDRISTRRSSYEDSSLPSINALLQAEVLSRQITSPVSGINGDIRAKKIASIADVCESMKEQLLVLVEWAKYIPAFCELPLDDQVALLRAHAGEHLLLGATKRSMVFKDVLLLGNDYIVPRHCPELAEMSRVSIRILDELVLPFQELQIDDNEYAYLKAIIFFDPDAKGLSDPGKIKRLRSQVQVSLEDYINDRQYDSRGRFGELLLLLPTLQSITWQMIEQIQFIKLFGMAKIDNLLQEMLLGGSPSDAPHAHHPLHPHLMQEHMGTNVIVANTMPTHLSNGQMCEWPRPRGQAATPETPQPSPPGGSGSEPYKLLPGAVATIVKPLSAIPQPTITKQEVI
* = called active by the depositor; i = inactive; ? = inconclusive; / = no result given; + = active, no number.

SMILES	Cardio protect	ABHD5-PLIN5 inh	Myeloid diff MLP	Rtt109 Vps75	sPLA2-III inh	DAGLB inhibitor	ABHD5 PLIN5 conf	HNF4 counter
Cc1ccc(S(=O)(=O)N2CCN(Cc3ccccn3)CC2)cc1	-1	-3	i	-2	1	0	/	/
N#CC(C#N)=NNc1ccc2cn[nH]c2c1	17	48*	i	/	0	/	55*	58*
O=C(COC(=O)c1ccccc1Br)NCC1CCCO1 (stereo unspecified)	7	7	i	-13	12	-2	/	/
COc1ccc(N2C(=O)C3CCCN3C2c2ccccc2OC)cc1 (stereo unspecified)	8	-2	i	-11	4	-3	/	/
COc1ccc(Cl)cc1NC(=O)NC(C)c1ccncc1 (stereo unspecified)	-2	9	i	7	1	-3	/	/
Cc1ccc(C=Nc2ccccc2C(N)=O)o1	5	1	i	-3	12	1	/	/
CCOc1ccccc1CN1CCN(Cc2[nH]c3ccccc3c2C)CC1CCO (stereo unspecified)	5	27*	i	14	-24	1	7	-1
Cc1ccc(NS(=O)(=O)c2ccccc2[N+](=O)[O-])cc1C	-4	-9	i	-4	3	0	/	/
Cc1ccc(C(=O)NCCc2c[nH]c3ccccc23)c(C)c1	-16	-2	i	-12	-47	2	/	/
C=CCc1cc(/C=C/c2nc(O)c([N+](=O)[O-])c(=O)[nH]2)cc(OC)c1O	3	27*	i	28	2	6	42*	32*
CCn1c(C)c(C)c2cc(C(=O)NCCc3ccco3)ccc21	7	30*	?	12	-13	-5	10	16*
CC(=O)C1C(c2ccc(OC(F)F)cc2)NC(=O)NC1(O)C(F)(F)F (stereo unspecified)	-6	-4	i	-1	-5	1	/	/
Cc1ccc([N+](=O)[O-])cc1NC(=O)CSc1nncn1-c1ccccn1	-7	24*	i	2	1	-1	-2	5
N/C(=N\NS(=O)(=O)c1ccc(Cl)cc1)c1ccccn1	-6	1	i	-4	11	-1	/	/
O=C(CSc1nnc(Cc2ccccc2)n1-c1ccccc1)NNC(=O)Cc1ccccc1	3	12	i	-2	-17	4	/	/
O=C(c1ccc(F)cc1)C(CN1CCOCC1)c1ccccc1 (stereo unspecified)	-14	38*	?	4	-4	19	29*	99*
Cc1cc(-c2nn(-c3ccccc3F)cc2CN2CCC(O)CC2)c(C)s1	0	4	i	26	-8	1	/	/
Cc1ccccc1S(=O)(=O)Cc1ccc(C(=O)NC2CCCCCC2)o1	1	11	?	6	-4	-3	/	/
CC(=O)c1cc(C)ccc1OC(=O)CCN1C(=O)C2C3c4ccccc4C(c4ccccc43)C2C1=O (stereo unspecified)	3	-1	i	-17	-3	-2	/	/
CCOC(=O)c1sc(NC(=S)NC(=O)C23CC4CC(CC(C4)C2)C3)cc1C	-6	4	i	3	6	-3	/	/
Cc1cccc(/C=C/C(=O)c2ccc(NC3=NCCCS3)cc2)c1	-22	52*	/	8	-16	5	79*	61*
CCOc1ccc(N2C(=O)CC(NCCNc3ccc([N+](=O)[O-])cn3)C2=O)cc1 (stereo unspecified)	1	3	i	6	2	1	/	/
CCOC(=O)/C(=C\c1ccc(Cl)cc1)c1nc2sc(C)c(C)c2c(=O)[nH]1	-14	46*	i	-1	-32	9	99*	77*
O=C(/C=C/c1cccnc1)/C=C/c1cccnc1	-21	95*	?	-1	0	-7	102*	108*
CC1CCCCN1C(=O)c1ccc(S(=O)(=O)N2CCCCC2C)cc1 (stereo unspecified)	-1	-3	i	1	2	0	/	/
SMILES	Cardio protect	ABHD5-PLIN5 inh	Myeloid diff MLP	Rtt109 Vps75	sPLA2-III inh	DAGLB inhibitor	ABHD5 PLIN5 conf	HNF4 counter
Cc1c(Cc2ccccc2)sc(/N=C/c2ccc3ccccc3c2)c1C(N)=O	2	-12	?	5	/	1	/	/
Cc1ccsc1CN(C)c1ncnc2ccc(-c3ccoc3)cc12	-6	10	i	/	-2	/	/	/
CCCCCc1cc(=O)oc2c(C(CCN(CC)CC)c3cc(OC)c(OC)c(OC)c3)c(OC)cc(OC)c12 (stereo unspecified)	-28	27*	i	-1	-20	2	16	2
COc1ccc(C2=CC(=O)C[C@H](c3ccc(F)cc3)C2)cc1F	-16	6	i	-3	-5	-17	/	/
Cn1[nH]c(-c2ccccc2)c(/C=N/O)c1=O	1	-5	i	11	3	/	/	/
CN(C)CCOc1ccc(-c2c(-c3ccccc3)sc3ccccc23)cc1	-23	29*	?	12	-18	-3	18	-4
COc1cc(O)c2c(=O)c3c(O[C@H]4O[C@@H](CO)[C@H](O)[C@@H](O)[C@@H]4O)ccc(O)c3oc2c1	2	-5	i	2	5	0	/	/
O=C1C(SCCO)=C(SCCO)C(=O)c2ccccc21	-46	97*	i	-3	-4	-8	104*	111*
Cc1ccc(CC2S/C(=C(/C#N)C(=O)NCc3ccco3)N(c3ccccc3)C2=O)cc1 (stereo unspecified)	2	23*	i	-9	-31	0	10	13*
COC/C=C/C1=CC2=CC(=O)C(C)(OC(=O)C3CCCC3)C(=O)C2=CO1 (stereo unspecified)	4	36*	i	-2	1	15	67*	39*
CCOCCCNC(=S)N(Cc1ccccc1)Cc1nc2ccccc2c(=O)[nH]1	6	-6	i	-9	-12	1	/	/
NS(=O)(=O)c1ccc(CCNC(=O)c2cc3ccccc3s2)cc1	-6	-2	i	-5	-15	2	/	/
COc1ccc(/C=C/C(=O)NCc2ccc3c(c2)OCO3)cc1OC	-5	96*	i	5	14	-5	5	1
C=C1C(=O)[C@]23C[C@H]1CCC2[C@]1(C)C(=O)CC[C@@](C)(C(=O)O)C1C[C@@H]3O (stereo partly specified)	5	46*	+	/	5	/	41*	100*
O=C(C=Cc1cccc(O)c1)c1ccccc1O	-8	45*	i	0	-7	0	93*	75*
N#CC(C#N)=C1C=CC=CN1/C(=C\c1ccco1)C(=O)c1ccc(-c2ccccc2)cc1	-14	66*	i	-4	3	0	104*	111*

High-throughput results deposited in PubChem BioAssay by several laboratories.
